Experimental findings from PubChem BioAssay AID588382 (National Center for Advancing Translational Sciences (NCATS), 2011) are described below.

In all, about 1,300 compounds went through this assay and about 150 (12%) were called active. A call without a number means that no potency is given here. Not shown: some 30% with an inconclusive outcome. Calls follow the shape of the dose curve; as a rule, active = well fitted cell-killing curve with a large enough effect; inconclusive = small, poorly fitted or top-dose-only effect, or effect the other way; inactive = flat fitted curve, though single readings scatter. The full list was thinned out, with actives kept by preference.
Potency is read from the fitted curve at half-maximal effect.

This assay is described as follows: qHTS of small molecules that selectively kill Giardia lamblia: Hit Validation in HepG2 cytotox.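 Also: compound exposure lasted overnight at 37 deg C; nearly all actives have a fitted effect of over 55% in size.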 To be noted: cell viability; Potency: HepG2 cytotoxicity; series mostly up to 38.3 µM. An excerpt: Giardia lamblia is a human pathogen afflicting impoverished nations, and the most common cause of outbreaks of diarrhea in the United States. Giardia has been classified by the CDC as a category B bioterrorism organism. The favored anti giardiasis drugs in the US are metronidazole or tinidazole, compounds that have undesirable side effects. Moreover, increasing resistance to drug regimes and recurrence are a concern. It is thus clear that alternative drug treatments are needed.
In a collaboration between the University of Maryland, College Park and the NIH Chemical Genomics Center, a bioluminescence Giardia viability assay based on the trophozoites' ATP content was developed. This assay is suitable for high throughput screening, and miniaturized the assay for compound screening in 1536-well plates. The goal of the project is to screen the Molecular Libraries Small Molecule Repository (MLSMR) for compounds that selectively kill Giardia trophozoites. This counterscreen looks at the toxicity of the compounds against the human HepG2 cell line.
NIH Chemical Genomics Center [NCGC]
NIH Molecular Libraries Probe Centers Network [MLPCN]
Assay Submitter (PI): Osnat Herzberg, University of Maryland, College Park, MD.
4 uL of HepG2 cells ae dispensed into white 1536-well plates. They are incubated overnight at 37 deg C and then 23 nL of compounds are transferred to the wells with a pintool. Plates are incubated overnight at 37 deg C. 2 uL of ATPLite is added and the plates are incubated for 15 min at room temperature before they are read on the ViewLux for luminiescence.
(qHTS replaces the single test concentration by a dilution series.)
Turning to `O=C(N/N=C/c1ccc([N+](=O)[O-])o1)c1cn2ccc3ccccc3c2n1`, the Potency entry is “inactive”.
Under `COc1cc2nc(N3CCCCC3)nc(NC3CCN(Cc4ccccc4)CC3)c2cc1OC` stands 2930 nM (active); under `O=C(CSc1ccsc1[N+](=O)[O-])N1CCN(c2ccccn2)CC1`, “inactive”.
Under `Cc1ccc(S(=O)(=O)N2[C@@H](c3ccccc3F)C(C(=O)O)=CC[C@H]2c2cccc(C)c2)cc1` stands “inactive”; under `Cc1ccc(C)c(Sc2ccc(NC(=O)CCl)cc2)c1`, “inactive”.
As for `COC(=O)c1sc(NC(=O)COc2cccnc2[N+](=O)[O-])c(C(=O)OC)c1C`, the Potency result is “inactive”.
Take `COc1cc(/C=C/c2onc(C)c2[N+](=O)[O-])cc(OC)c1OC`: the Potency result is “inactive”.
Under `COc1ccc(-c2cc3ccccc3oc2=O)cc1NC(=O)c1ccc([N+](=O)[O-])o1` stands “inactive”.
Under `CCOC(=O)Cc1csc(NC(=S)NC(=O)c2ccc(C)cc2)n1` stands 2930 nM (active); under `Cc1[nH]n(S(=O)(=O)Cc2ccccc2)c(=O)c1N=Nc1ccccc1Cl`, “inactive”; under `CCNc1ccc(N=Nc2c(C)n(C)n(-c3ccccc3)c2=O)cc1`, “inactive”.
Turning to `COc1ccc(-n2nc([N+](=O)[O-])c(=NCCc3ccc(Cl)cc3)n2O)cc1`, the Potency entry is “inactive”.
`Cc1ccc(NC(C)C(=O)N/N=C/c2ccc([N+](=O)[O-])s2)cc1` (stereo not drawn): the Potency entry is “inactive”.
Under `Cc1cnc([N+](=O)[O-])n1CCOC(=O)c1cccc(F)c1` stands “inactive”; under `O=[N+]([O-])c1ccc(/C=N/n2c(CO)nc3ccccc32)s1`, “inactive”; under `CC(=O)c1c(C)n([O-])c2ccccc2[n+]1=O`, “inactive”.
Under `O=C(CCCn1cnc([N+](=O)[O-])n1)Nc1ccc(F)c(Cl)c1` stands “inactive”; under `CCCCCN=Cc1c(C)[nH]n(-c2nc3ccccc3s2)c1=O`, 329 nM (active); under `Oc1cccc(-c2nnc(-c3cccc(O)c3)nn2)c1`, 3690 nM (active).
Under `C[C@@H]1CN([C@@H](C)CO)C(=O)c2cccc(NS(=O)(=O)c3cccs3)c2O[C@H]1CN(C)Cc1ccc(C(F)(F)F)cc1` stands “inactive”; under `CCC1CCCCN1C(=O)c1ccc([N+](=O)[O-])o1` (stereo not drawn), “inactive”.
In the case of `O=C(/C=C/c1cccnc1)/C=C/c1cccnc1`, the Potency is 3690 nM (active).
Consider `COC(=O)Nc1nc2ccc(Sc3ccccc3)cc2[nH]1`, for which the Potency result is “inactive”.
Under `O=[N+]([O-])c1nn(-c2ccc(Cl)cc2)n(O)c1=NCc1ccncc1` stands “inactive”; under `O=C(Nc1ccc2c(c1)nc1n2CCSC1)c1ccco1`, 2330 nM (active).
Under `O=C1c2cc(F)ccc2-n2c1nc1ccccc1c2=O` stands 5210 nM (active); under `Cc1[nH]n(S(=O)(=O)c2ccccc2)c(=O)c1N=Nc1cccc(Cl)c1`, “inactive”; under `CCCn1c(NC(=O)c2ccc([N+](=O)[O-])o2)nc2ccccc21`, “inactive”.
